Shown are actives, neighbours in structure and some others; about 2.6% of the full set was active somewhere.
STAT3 binder = STAT3 binders, primary screen, biochemical, small molecule microarray, single point, set 2; 17,000 tested, 0.2% active; calls only; AID 624138, 2012; His-STAT3 binding, anti-His fluorescence;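 active = compounds whose four printed spots each show fluorescence over background unusually high for their array block, chance value under 7%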
p53 mut binder = binders of human mutant p53, primary screen, biochemical, small molecule microarray, anti-GST fluorescence | 17,000 tested, 0.4% active | calls only | small molecule microarray binding;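 active = compounds whose four printed spots each glow above background more than chance allows, each with a p-value under 7%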
p53 PUMA act = mutant p53 pathway re-activators, primary screen, cell-based, SW480, luciferase, single point, HTS; SW480 PUMA-promoter luciferase, p53 mutant reactivation; activation, % at 9.98 µM; 28,000 tested, 1.5% active; AID 624151, 2012; in the data active = activation above about 52%
Myc binder = binders of human c-Myc, primary screen, biochemical, small molecule microarray, anti-His fluorescence; AID 624141, 2012; 17,000 tested, 1.5% active; Myc proto-oncogene protein (Homo sapiens), P01106; His-c-Myc binding; calls only;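 active = spot fluorescence over background with P-value below 7% in all four replicate spots, showing protein binding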
NFkB SMM = binders of NF-kB p50 subunit, primary screen, biochemical, small molecule microarray, anti-His fluorescence | AID 624139, 2012 | 17,000 tested, 1.3% active | calls only | anti-His fluorescence binding | Nuclear factor NF-kappa-B p105 subunit (Homo sapiens), P19838;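 active = spot fluorescence over background significantly raised, with a chance value under 7% in all four replicate spots of the compound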;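 also: probe protein is his-tagged human p50 processed subunit at 1 µg/ml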
Target sequence (P19838 1-433 limits assumed): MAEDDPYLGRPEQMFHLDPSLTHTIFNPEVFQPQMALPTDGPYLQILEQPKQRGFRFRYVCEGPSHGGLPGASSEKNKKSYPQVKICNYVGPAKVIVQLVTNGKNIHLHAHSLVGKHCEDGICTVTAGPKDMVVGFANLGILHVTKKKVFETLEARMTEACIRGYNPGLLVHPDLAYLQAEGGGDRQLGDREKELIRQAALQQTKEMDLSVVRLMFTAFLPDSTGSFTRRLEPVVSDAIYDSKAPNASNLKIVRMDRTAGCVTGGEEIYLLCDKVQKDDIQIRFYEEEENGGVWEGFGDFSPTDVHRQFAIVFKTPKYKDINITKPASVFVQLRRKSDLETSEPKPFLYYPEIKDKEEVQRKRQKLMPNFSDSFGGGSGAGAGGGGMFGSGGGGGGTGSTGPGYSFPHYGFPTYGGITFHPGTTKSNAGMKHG
Hits are given with their value; . = inactive; / = not tested or not shown; + = active, no number.

SMILES | STAT3 binder | p53 mut binder | p53 PUMA act | Myc binder | NFkB SMM
CNC[C@@H]1Oc2ccc(NC(=O)C3CC3)cc2C(=O)N([C@H](C)CO)C[C@H]1C | . | . | . | + | +
Cc1nn(C(=O)Cn2nc([N+](=O)[O-])cc2C)c(C)c1Cl | . | . | . | + | .
COC(=O)c1cc(OC)c(OC)cc1NC(=O)C(C)Oc1ccc(OC)cc1 (centres undefined) | . | . | . | . | .
Cc1ccccc1OC(C)c1nc(-c2ccccn2)no1 (centres undefined) | / | / | 116 | / | /
O=C(CCc1ccc(O)cc1)CC(O)CCc1ccc(O)c(O)c1 (centres undefined) | . | . | . | . | .
CCn1nccc1C(=O)Nc1nc2ccccc2n1CCN1CCCCC1 | . | . | . | + | .
CN(C)c1c(F)cc(C(=O)NC(=O)NC2=NCCS2)cc1F | / | / | 61 | / | /
O=C1c2ccccc2C(=O)N1CCCSc1nccn1-c1cc(Cl)ccc1Cl | / | / | . | / | /
N#Cc1cc2c(nc1SCC(=O)Nc1cc(C(F)(F)F)ccc1Cl)CCCCC2 | / | / | . | / | /
O=C(COc1ccccc1Cl)NCc1ccco1 | / | / | . | / | /
O=[N+]([O-])c1ccc2nc(CSc3nc4ccccc4[nH]3)[nH]c2c1 | . | . | . | . | .
NS(=O)(=O)c1ccc(NC(=S)NCCc2c[nH]c3ccccc23)cc1 | . | . | . | . | .
COc1ccc2ncc3c(c2c1)-c1cc(Cl)ccc1OC3 | / | / | 69 | / | /
Cc1cc(OCC(=O)Nc2cccc(-c3nc4ccccc4o3)c2C)cc(C)c1Cl | / | / | . | / | /
N#Cc1ccccc1OCCCCSc1ncccn1 | / | / | 101.8 | / | /
Cc1ccc(C(=O)CC(C(=O)O)n2ccc(C)n2)cc1 (centres undefined) | . | . | . | + | +
Cc1ccc(C)c(NC(=O)CSc2n[nH]c(-c3ccccc3)n2)c1 | / | / | . | / | /
Cc1ccccc1OCC(=O)Nc1ccc(O)cc1C(=O)O | / | / | . | / | /
Cc1cc2nc(Sc3c([N+](=O)[O-])nc(C)n3Cc3ccccc3)[nH]c2cc1C | / | / | 76.5 | / | /
O=C(Nc1ccccc1C(=O)O)c1cccc(S(=O)(=O)Nc2ccccc2)c1 | / | / | . | / | /
C[C@@H]1CCCCO[C@@H](CN(C)C(=O)C2CCCCC2)[C@H](C)CN([C@H](C)CO)C(=O)c2cc(NS(=O)(=O)c3cccs3)ccc2O1 | . | . | . | . | .
O=C(CSc1oc(-c2ccccc2)nc1S(=O)(=O)c1ccccc1)Nc1ccc(F)cc1 | / | / | . | / | /
C[C@@H]1CN([C@@H](C)CO)C(=O)c2cc(NC(=O)Nc3cccc4ccccc34)ccc2O[C@@H](C)CCCCO[C@@H]1CN(C)C | . | . | . | . | .
CC(C)C[C@H](NC(=O)[C@@H](O)[C@H](N)Cc1ccccc1)C(=O)O | / | / | . | / | /
O=C(CSc1nnc(-c2ccccc2)o1)Nc1cccc(Br)c1 | / | / | 102 | / | /
SMILES | STAT3 binder | p53 mut binder | p53 PUMA act | Myc binder | NFkB SMM
Cc1ccc(-c2noc(CSc3nc(C)cc(C)n3)n2)cc1 | / | / | 63 | / | /
c1ccc(OCc2nc3ccccc3n2Cc2ccccn2)cc1 | . | . | 59 | . | .
COc1cc(-c2nc3sc4c(c3c(=O)[nH]2)CCCC4)cc(Br)c1OCC(=O)O | . | . | . | + | +
Cc1c(NC(=O)COc2ccc(Br)cc2)cccc1-c1nc2ncccc2o1 | . | . | 54 | . | .
CCn1c(SCC(=O)Nc2cc(Cl)ccc2Cl)nnc1-c1ccccc1OC | / | / | . | / | /
O=C(N[C@@H](Cc1ccccc1)Cn1cc(CN2C(=O)COC[C@H]2c2ccccc2)nn1)c1ccccc1 | . | + | / | . | .

Screens (PubChem BioAssay)
